Unmarked numbers belong to inactive results. For some assays here: Results with a measured potency or affinity are listed apart. Calls of active or inactive are those of the source. Unless noted, no rule for the calls is given here.
Legend:
[1] = antimalarial activity against Dd2 strain (AID 2302;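 active = growth inhibition above 50% at the single 2 µM test dose, taken to imply half-maximal potency below 2 µM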;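 also: 0% = DMSO untreated growth and 100% = chloroquine plus artemisinin killed control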); settings: P. falciparum Dd2 in RBCs, LDH growth readout, 72 h; at 2 µM; hits give high values
[2] = HepG2 cytotoxicity, primary screen, cytotoxicity control for P. falciparum antimalarial project, cell-based, ATP luminescence (AID 2303;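 active = inhibition above 50%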;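 also: 0% = DMSO wells and 100% = digitonin-killed cells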); settings: HepG2 viability, 24-48 h, at 10 µM, hits give high values
[3] = molecular target: L-lactate dehydrogenase (Plasmodium falciparum (isolate CDC / Honduras)) (UniProt Q27743); assay: PfLDH activity inhibition – cell lysate, 3D7 strain, counter-screen for P. falciparum growth inhibition project (AID 2304);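 also: 0% = vehicle and 100% = reference inhibitor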; settings: P. falciparum 3D7 crude extract, LDH APAD/NBT absorbance; at 2 µM; hits give high values
[4] = inhibition of 3D7 malaria parasite growth – strain 3D7 (AID 2306);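 also: 0% = DMSO wells and 100% = chloroquine plus artemisinin control wells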; settings: P. falciparum 3D7 erythrocytic growth, LDH absorbance, 72 h; at 2 µM; hits give high values
[5] = molecular target: Calcium-dependent protein kinase 1 (Plasmodium falciparum (isolate 3D7)) (UniProt P62344); assay: PfCDPK1 kinase inhibitors, biochemical, TCAMS library (AID 1159585; cut-off not given, nearly all actives have IC50 up to about 0.98 µM;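 also: inhibitors leave more ATP so luminescence rises with inhibition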); settings: recombinant PfCDPK1, Kinase-Glo ATP depletion luminescence
[6] = molecular target: Plasmodium falciparum protein kinase 6 (PK6, PF3D7_1337100) (UniProt Q8IDW1); assay: PfPK6 kinase inhibitors, biochemical, TCAMS library (AID 1159586); settings: recombinant PfPK6, Kinase-Glo ATP depletion luminescence
[7] = molecular target: Protein kinase 7 (PK7), Plasmodium falciparum 3D7 (PF3D7_0213400) (UniProt Q7YTF7); assay: inhibition of Plasmodium PK7 catalytic activity – biochemical, TCAMS antimalarial set, Kinase-Glo luminescence (AID 1159587); settings: recombinant PfPK7, Kinase-Glo ATP depletion luminescence
[8] = molecular target: Calcium-dependent protein kinase 4 (Plasmodium falciparum (isolate 3D7)) (UniProt Q8IBS5); assay: PfCDPK4 kinase inhibitors, biochemical, TCAMS library (AID 1159588; cut-off not given, nearly all actives have IC50 up to about 0.91 µM); settings: recombinant PfCDPK4, Kinase-Glo ATP depletion luminescence
Calcium-dependent protein kinase 4 (Plasmodium falciparum (isolate 3D7)), sequence (Q8IBS5 whole entry, looked up): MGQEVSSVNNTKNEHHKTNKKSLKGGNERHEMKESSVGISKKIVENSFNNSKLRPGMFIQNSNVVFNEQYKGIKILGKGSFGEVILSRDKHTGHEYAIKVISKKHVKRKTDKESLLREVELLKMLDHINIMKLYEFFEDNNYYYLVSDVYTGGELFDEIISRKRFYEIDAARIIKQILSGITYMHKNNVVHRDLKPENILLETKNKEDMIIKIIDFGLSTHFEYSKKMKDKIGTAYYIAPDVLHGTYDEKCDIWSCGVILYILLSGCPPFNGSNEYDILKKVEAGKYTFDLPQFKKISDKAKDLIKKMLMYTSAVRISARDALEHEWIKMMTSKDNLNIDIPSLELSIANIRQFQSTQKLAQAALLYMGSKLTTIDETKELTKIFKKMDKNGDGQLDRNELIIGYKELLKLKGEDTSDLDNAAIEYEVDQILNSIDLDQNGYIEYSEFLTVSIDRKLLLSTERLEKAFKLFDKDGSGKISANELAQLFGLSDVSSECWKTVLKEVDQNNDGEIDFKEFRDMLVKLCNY

Calcium-dependent protein kinase 1 (Plasmodium falciparum (isolate 3D7)), sequence (P62344 whole entry, looked up): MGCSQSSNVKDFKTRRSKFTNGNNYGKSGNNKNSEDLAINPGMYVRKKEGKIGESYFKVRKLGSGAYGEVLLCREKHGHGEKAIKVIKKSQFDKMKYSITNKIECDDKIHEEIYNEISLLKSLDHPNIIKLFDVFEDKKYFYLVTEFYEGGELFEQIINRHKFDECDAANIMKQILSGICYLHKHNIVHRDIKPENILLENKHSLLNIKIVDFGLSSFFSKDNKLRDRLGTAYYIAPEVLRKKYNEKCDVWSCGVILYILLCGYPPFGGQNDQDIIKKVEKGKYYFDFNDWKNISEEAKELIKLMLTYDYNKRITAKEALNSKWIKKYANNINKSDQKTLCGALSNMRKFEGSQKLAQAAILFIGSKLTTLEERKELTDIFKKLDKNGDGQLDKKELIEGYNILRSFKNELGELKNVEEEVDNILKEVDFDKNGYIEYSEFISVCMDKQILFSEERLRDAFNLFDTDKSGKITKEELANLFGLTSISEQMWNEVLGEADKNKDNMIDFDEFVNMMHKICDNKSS
Protein kinase 7 (PK7), Plasmodium falciparum 3D7 (PF3D7_0213400), sequence (Q7YTF7 1-343): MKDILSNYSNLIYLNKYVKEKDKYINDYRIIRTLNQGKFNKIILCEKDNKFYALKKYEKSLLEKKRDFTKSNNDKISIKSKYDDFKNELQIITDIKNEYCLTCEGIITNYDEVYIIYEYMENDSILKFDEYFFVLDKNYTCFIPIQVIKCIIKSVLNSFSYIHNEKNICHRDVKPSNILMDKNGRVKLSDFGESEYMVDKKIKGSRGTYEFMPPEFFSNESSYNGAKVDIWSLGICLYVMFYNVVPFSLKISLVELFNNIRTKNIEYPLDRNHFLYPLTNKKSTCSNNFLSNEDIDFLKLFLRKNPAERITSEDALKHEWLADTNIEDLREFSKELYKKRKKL
Plasmodium falciparum protein kinase 6 (PK6, PF3D7_1337100), sequence (Q8IDW1 1-305): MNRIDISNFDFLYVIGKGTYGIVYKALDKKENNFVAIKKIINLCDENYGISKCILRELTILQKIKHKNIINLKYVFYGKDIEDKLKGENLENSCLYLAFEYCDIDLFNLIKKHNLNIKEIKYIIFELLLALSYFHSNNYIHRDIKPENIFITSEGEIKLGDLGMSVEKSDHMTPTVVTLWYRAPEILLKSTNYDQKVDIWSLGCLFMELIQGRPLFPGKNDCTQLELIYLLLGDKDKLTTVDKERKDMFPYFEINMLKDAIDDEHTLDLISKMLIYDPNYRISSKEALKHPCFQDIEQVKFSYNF
L-lactate dehydrogenase (Plasmodium falciparum (isolate CDC / Honduras)), sequence (Q27743 whole entry, looked up): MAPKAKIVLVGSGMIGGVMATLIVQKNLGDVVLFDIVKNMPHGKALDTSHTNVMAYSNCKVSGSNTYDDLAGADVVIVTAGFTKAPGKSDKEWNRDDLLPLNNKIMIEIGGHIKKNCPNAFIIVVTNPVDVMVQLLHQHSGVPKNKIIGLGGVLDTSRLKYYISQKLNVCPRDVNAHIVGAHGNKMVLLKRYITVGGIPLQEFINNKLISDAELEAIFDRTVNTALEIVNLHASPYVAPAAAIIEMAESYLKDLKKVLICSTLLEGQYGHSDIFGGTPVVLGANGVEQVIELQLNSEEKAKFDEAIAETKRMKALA

| SMILES | growth inhibition [1] | inhibition [2] | inhibition [3] [%] | growth inhibition [4] | outcome [5] | outcome [6] | outcome [7] | outcome [8] |
| --- | --- | --- | --- | --- | --- | --- | --- | --- |
| Cc1ccc(N2C(N)=NC(N)=NC2(C)C)cc1 | 20% | 43% | 0 | 96% (active) | inactive | inactive | inactive | inactive |
| CCC(O)(C#Cc1c(C)nc(N)nc1N)CC | -5% | 63% (active) | 2 | 97% (active) | inactive | inactive | inactive | inactive |
| O=C(Nc1cccc(Cl)c1Cl)N[C@H]1CCN(CCCCCNC(=O)[C@@H]2C[C@H]2c2ccc(Cl)c(Cl)c2)C1 | -7% | 40% | -2 | 87% (active) | inactive | inactive | inactive | inactive |
| Cc1c(C)c2c(c(C)c1O)CC[C@@](C)(C(=O)N1CCC(CCN3CCC(c4c[nH]c5ccccc45)CC3)CC1)O2 | 91% (active) | 37% | 6 | 98% (active) | inactive | inactive | inactive | inactive |
| CC(C)NCc1cccc(-c2ccc(-c3nc4ccccc4[nH]3)cc2)c1 | 66% (active) | 4% | -2 | 101% (active) | inactive | inactive | inactive | inactive |
| O=C(Nc1cccc(CN2CCCN(Cc3ncc[nH]3)CC2)c1)c1ccc(Cl)c(Cl)c1 | 16% | 8% | 1 | 100% (active) | inactive | inactive | inactive | inactive |
| COc1ccc(NC(=O)c2ccc(-c3nc(-c4ccc(Cl)cc4)cs3)cc2)cc1N1CCN(C)CC1 | 34% | 30% | 0 | 91% (active) | inactive | inactive | inactive | inactive |
| Cc1cc(NN=Cc2ccccc2[N+](=O)[O-])c2cc(F)ccc2n1 | 100% (active) | 18% | -3 | 102% (active) | inactive | inactive | inactive | inactive |
| CCN(CCCN1CCCCC1)c1cc(C)nc(Nc2ccc(Cl)cc2)n1 | 82% (active) | 23% | -2 | 101% (active) | inactive | inactive | inactive | inactive |
| NC1CCN(Cc2ccc(-c3ccc(-c4nc5ccccc5[nH]4)cc3)cc2)C1 (stereo unspecified) | 100% (active) | 34% | -5 | 101% (active) | inactive | inactive | inactive | inactive |
| CCOc1c(CCNCCCCNCCc2ccc3ccccc3c2OCC)ccc2ccccc12 | 87% (active) | 100% (active) | -3 | 94% (active) | inactive | inactive | inactive | inactive |
| O=C(Nc1cccc(CN2CCCN(Cc3cccc(O)c3)CC2)c1)c1ccc(Cl)c(Cl)c1 | 79% (active) | 25% | 2 | 102% (active) | inactive | inactive | inactive | inactive |
| COc1ccc(-c2ccc(NC(=O)c3ccc(C#N)cc3)c(F)c2)cc1CN(C)CCN(C)C | 0% | 24% | -4 | 88% (active) | inactive | inactive | inactive | inactive |
| O=C(Nc1cccc(CN2CCCN(Cc3cccc(F)c3)CC2)c1)c1ccc(Cl)c(Cl)c1 | 6% | 28% | -1 | 85% (active) | inactive | inactive | inactive | inactive |
| CCN1CCN(c2cc(C)c3cc(NC(=O)c4ccc([N+](=O)[O-])c(C)c4)ccc3n2)CC1 | 39% | 8% | -2 | 92% (active) | inactive | inactive | inactive | inactive |
| CC(C(=O)N1CCCC1)N1CCN(S(=O)(=O)c2ccc(C(C)(C)C)cc2)CC1 (stereo unspecified) | 86% (active) | 4% | 0 | 98% (active) | inactive | inactive | inactive | inactive |
| Fc1ccc2nc(-c3ccc(-c4ccc(CN5CCCCC5)cc4)s3)[nH]c2c1 | 100% (active) | 42% | -2 | 92% (active) | inactive | inactive | inactive | inactive |
| CC1Cc2ccccc2N1S(=O)(=O)c1cccc(C(=O)Nc2nc(-c3ccccn3)cs2)c1 (stereo unspecified) | 77% (active) | 32% | -2 | 84% (active) | inactive | inactive | inactive | inactive |
| COc1cccc(-c2cc(C(=O)Nc3ccc4nc(-c5ccccc5)[nH]c4c3)[nH]n2)c1 | 65% (active) | 68% (active) | 2 | 100% (active) | inactive | inactive | inactive | inactive |

| SMILES | growth inhibition [1] | inhibition [2] | inhibition [3] [%] | growth inhibition [4] | outcome [5] | outcome [6] | outcome [7] | outcome [8] |
| --- | --- | --- | --- | --- | --- | --- | --- | --- |
| COc1cccc(C(O)CNc2ccnc(Nc3cccc(-c4csc(C)n4)c3)n2)c1 (stereo unspecified) | 73% (active) | 38% | -8 | 99% (active) | inactive | inactive | inactive | inactive |
| COc1ccc(CCN(C)CCOc2ccc(NC(=O)c3ccc([N+](=O)[O-])c4c(=O)c5ccccc5[nH]c34)cc2)cc1OC | 25% | 38% | -2 | 91% (active) | inactive | inactive | inactive | inactive |
| CCCNCc1ccc(-c2ccc(CN(CCOC)C(=O)CC3CCCC3=O)cc2)nc1 (stereo unspecified) | 9% | 5% | 3 | 93% (active) | inactive | inactive | inactive | inactive |
| Cc1c(Cc2ccccc2Cl)cnc2nc(N)nc(N)c12 | 96% (active) | 67% (active) | -2 | 91% (active) | inactive | inactive | inactive | inactive |
| O=C(c1cccc(-c2cccc(-c3nc4ccc(C(F)(F)F)cc4[nH]3)c2)c1)N1CCCCC1CN1CCC(O)C1 (stereo unspecified) | 101% (active) | 51% (active) | 0 | 91% (active) | inactive | inactive | inactive | inactive |
| CCOC(=O)c1cnc2c(OC)cc(OC)c(Cl)c2c1Nc1ccccc1 | 100% (active) | 13% | -3 | 99% (active) | inactive | inactive | inactive | inactive |
| C#CCCOc1ccc2ccccc2c1CNCCCCCCNCc1c(OCCC#C)ccc2ccccc12 | 65% (active) | 100% (active) | 2 | 100% (active) | inactive | inactive | inactive | inactive |
| CCCC(=O)Nc1ccc(OCCCN(Cc2ccccc2C(F)(F)F)c2ccc(C#N)c(C(F)(F)F)c2)cc1 | 79% (active) | -5% | 2 | 89% (active) | inactive | inactive | inactive | inactive |
| O=S(=O)(Nc1cccc(CCN2CCC(N3CCCCC3)CC2)c1)c1ccc(-c2ccccc2)cc1 | 49% | 76% (active) | 1 | 100% (active) | inactive | inactive | inactive | inactive |
| OCCN1CCN(Cc2cccc(-c3ccc(-c4nc5ccc(C(F)(F)F)cc5[nH]4)s3)c2)CC1 | 98% (active) | 42% | -5 | 101% (active) | inactive | inactive | inactive | inactive |
| COc1ccc(-c2ccc(NC(=O)c3cccc(C#N)c3)cc2)cc1CN1CCN(C)CC1 | 59% (active) | 26% | 8 | 100% (active) | inactive | inactive | inactive | inactive |
| COc1cc(-n2c(CN3CCCC3)nc3cc(-c4ccc(Cl)cc4)sc3c2=O)ccc1OCCN1CCCC1 | 90% (active) | 66% (active) | -5 | 94% (active) | inactive | inactive | inactive | inactive |
| Cc1cccc(CC2CC(=O)N(c3ccc([N+](=O)[O-])cc3)C2=O)c1 (stereo unspecified) | 1% | 11% | 2 | 95% (active) | inactive | inactive | inactive | inactive |
| COc1ccc(-c2ccc(NC(=O)c3cccc(Cl)c3)cc2)cc1CN(C)CCN(C)C | 35% | 22% | -3 | 100% (active) | inactive | inactive | inactive | inactive |
| CCCCSc1ccc2nc(-c3c[nH]c4ccc(C#N)cc34)cn2c1 | 37% | 3% | 3 | 94% (active) | inactive | inactive | inactive | inactive |
| Cc1cccn2c(=O)c3cc(C(=O)NCCc4ccccc4)c(=N)n(CCCOC(C)C)c3nc12 | 40% | 19% | -3 | 101% (active) | inactive | inactive | inactive | inactive |
| CCc1ccc(C2CCN(CCCCNC(=O)c3ccc(NC(=O)c4ccc(Cl)cc4)cc3)CC2)c(OC)c1 | 80% (active) | 26% | -6 | 101% (active) | inactive | inactive | inactive | inactive |
| COc1cc(C(F)(F)F)nc2c(CNCCCNc3cc(=O)c4ccccc4[nH]3)scc12 | 16% | -7% | -2 | 92% (active) | inactive | inactive | inactive | inactive |

Reference: PubChem BioAssay
